Assay [1] can be described thus: NCI Yeast Anticancer Drug Screen. Data for the rad50 strain (AID 155).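 Further: 0% = growth of vehicle-only cultures of the same strain.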 The following applies: S. cerevisiae rad50 strain growth inhibition; at 50.0 µM; stronger effect = higher value. A digest of the protocol: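 A DNA repair-deficient yeast mutant serves as the test organism; compound-induced growth inhibition is calculated against vehicle-treated cells.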
The nature of assay [2]: NCI Yeast Anticancer Drug Screen. Data for the mec2-1 strain (AID 157). The following applies: S. cerevisiae mec2-1 strain, at 50.0 µM, stronger effect = higher value. A digest of the protocol:
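Strain: mec2-1 (DNA repair/cell cycle alteration). Compound exposure, then growth measured; inhibition expressed relative to vehicle.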

A short description of assay [3]: NCI Yeast Anticancer Drug Screen. Data for the sgs1 mgt1 strain (AID 161).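 Further: 0% = growth of cultures given vehicle only.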 The following applies: S. cerevisiae sgs1 mgt1 strain, at 50.0 µM, stronger effect = higher value. The essentials: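 Genetically altered yeast, compound exposure, growth inhibition relative to vehicle.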
Assay [4] can be described thus: NCI Yeast Anticancer Drug Screen. Data for the cln2 rad14 strain (AID 165).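 Further: 0% = growth equal to vehicle treated cultures.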 Conditions: S. cerevisiae cln2 rad14 strain, at 50.0 µM, stronger effect = higher value. The essentials: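 Compounds are applied to the cln2 rad14 yeast strain, and growth is then compared with that of vehicle-treated cultures to give inhibition.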
Assay [5] can be described thus: NCI Yeast Anticancer Drug Screen. Data for the bub3 strain (AID 167). The following applies: S. cerevisiae bub3 mutant strain, at 50.0 µM, stronger effect = higher value. The essentials:
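Inhibition values come from growth of compound-treated mutant yeast normalised to vehicle-treated controls.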

The nature of assay [6]: NCI Yeast Anticancer Drug Screen. Data for the mlh1 rad18 strain (AID 175). Conditions: S. cerevisiae mlh1 rad18 strain growth inhibition; at 50.0 µM; stronger effect = higher value. A digest of the protocol:
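Read-out is yeast growth inhibition, calculated against vehicle-only controls. The compound was applied to a strain engineered with DNA damage repair alterations.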

About 79,000 compounds went through this panel and 15% of them were active in at least one assay; those are over-represented in the sample as a whole. Unmarked numbers belong to inactive results. Activity calls are given as the source filed them. No stated cut-off is given here; in the data, active means growth inhibition above about 70%; inactive means the rest.

In the case of `CCOC(=O)N1Cc2cc3ccc(OC)cc3nc2C1`, the growth inhibition in assay [1] was 6%; in assay [2] it was -4.15%; in assay [3], -21.1%; in assay [4], -10%; in assay [5], -24.4%; in assay [6] it was 3.9%.

For the compound `CCN(CC)C(C)(C)C(=O)/C=C/c1ccc(C)cc1`, the growth inhibition in assay [1] was 5.45%; in assay [2], -3.75%; in assay [3], -16.5%; in assay [4] it was 12.3%; in assay [5] it was 5.75%; in assay [6], 43.1%.

For the compound `CC(C)C1=CC2=CCC3C(C)(COC(=O)CSC(C)(C)C)CCCC3(C)C2CC1` (stereo unspecified), the growth inhibition in assay [1] was 14.2%; in assay [2], -2.25%; in assay [3], 31.6%; in assay [4] it was 18.6%; in assay [5] it was -1.9%; in assay [6], 20.2%.

With `Cc1cc(C)c(NC(N)=S)cc1C`, the growth inhibition in assay [1] is 7.65%; in assay [2] it was -23.2%; in assay [3], -5.35%; in assay [4], -7.7%; in assay [5], -5.55%; in assay [6] it was 7.55%.

Take `CC(=O)OCCOC(=O)Nc1ccccc1`: the growth inhibition was 0.05% in assay [1]; -14.5% in assay [2]; -13.9% in assay [3]; -22.2% in assay [4]; -2.55% in assay [5]; -4.85% in assay [6].

Turning to `CC1(C)CNC[C@](C)(OCCCO[C@@]2(C)CNCC(C)(C)NC2=O)C(=O)N1`, the growth inhibition was -11.4% in assay [1]; -33.5% in assay [2]; -21.2% in assay [3]; 25.6% in assay [4]; 3.95% in assay [5]; -9.45% in assay [6].

`C[N+](C)(CC(=O)Nc1cc(C(F)(F)F)cc(C(F)(F)F)c1)CC(=O)Nc1ccc(Cl)c(C(F)(F)F)c1`: the growth inhibition in assay [1] was 99.5% (active); in assay [2], 99.8% (active); in assay [3], 99.8% (active); in assay [4], 99.3% (active); in assay [5] it was 99.4% (active); in assay [6], 99.5% (active).

For `CCOC(=O)/C(=N/O)c1ccccn1`, the growth inhibition in assay [1] was 0.4%; in assay [2], -8.65%; in assay [3] it was -4.35%; in assay [4], 16.2%; in assay [5], -5.35%; in assay [6], -3.8%.

As to `CCCCCC(=O)N1CCCCC1CC` (stereo unspecified), the growth inhibition in assay [1] was -8.55%; in assay [2] it was 7.15%; in assay [3], -19.6%; in assay [4], -10.1%; in assay [5], -25.6%; in assay [6], -28.1%.

On to `CC(C)(C)NC(=O)Oc1ccc(Br)cc1Br`, for which the growth inhibition is -1.5% in assay [1]; 14.4% in assay [2]; 18.6% in assay [3]; -14.2% in assay [4]; 9.75% in assay [5]; 21.2% in assay [6].

Regarding `CN1c2ccccc2C2=C(c3ccccc3)CC[C@@H](C(=O)N3C4CC5CC[C@@]4(CS3(=O)=O)C5(C)C)[C@@H]21` (stereo partly specified), the growth inhibition in assay [1] is -14.6%; in assay [2], -6.2%; in assay [3] it was 20.6%; in assay [4], 10%; in assay [5], -8.85%; in assay [6] it was 31.8%.

As to `CCCC1(CCC)OC(=O)C(CC)(CC)C(=O)O1`, the growth inhibition was -10.8% in assay [1]; -3.2% in assay [2]; -1.6% in assay [3]; -23.2% in assay [4]; 14.1% in assay [5]; -6% in assay [6].

As to `Cc1ccc2c(c1)-c1nc3nnnn3nc1C(C)(C)O2`, the growth inhibition in assay [1] was 21%; in assay [2], 6.8%; in assay [3] it was 34%; in assay [4], -6.85%; in assay [5] it was 15.1%; in assay [6] it was 26.8%.

Regarding `COC(=O)N/N=C/c1cccc(C)n1`, the growth inhibition was -5.55% in assay [1]; 2.05% in assay [2]; -4.55% in assay [3]; 0.7% in assay [4]; -5.25% in assay [5]; -11.6% in assay [6].

As for `NS(=O)(=O)c1ccc2cc(S(N)(=O)=O)ccc2c1`, the growth inhibition in assay [1] was 19.1%; in assay [2] it was 13.5%; in assay [3], 22.4%; in assay [4] it was 15.5%; in assay [5], 23.1%; in assay [6], 25.8%.

On to `COc1ccc(OC)c(C(N)=O)c1`, for which the growth inhibition is -0.1% in assay [1]; 13.8% in assay [2]; -1.25% in assay [3]; 0.95% in assay [4]; 0.85% in assay [5]; -2.5% in assay [6].

For `O=C1C=C(Nc2ccccc2)c2ccc(S(=O)(=O)O)cc2C1=O`, the growth inhibition in assay [1] is 0.4%; in assay [2], -6.9%; in assay [3], 10.1%; in assay [4], -0.8%; in assay [5] it was -29.1%; in assay [6] it was -6.55%.

`O=C(O)C(Cc1ccccc1)N1C(=O)c2ccccc2C1=O` (stereo unspecified): the growth inhibition in assay [1] was 1.7%; in assay [2] it was -17.5%; in assay [3] it was -35.6%; in assay [4], -19.6%; in assay [5], -36.5%; in assay [6] it was 5.55%.

Turning to `CCCCCCCCCCCCCCCCCCc1c(C)cc(C)cc1C`, the growth inhibition in assay [1] was 3.7%; in assay [2] it was 23.2%; in assay [3], 3.7%; in assay [4], 33.3%; in assay [5], 3.55%; in assay [6] it was 4.3%.

As to `CC(C)(N)CNc1ccccc1`, the growth inhibition in assay [1] is -0.55%; in assay [2], -4.95%; in assay [3] it was -9.85%; in assay [4], -11.1%; in assay [5], 15.7%; in assay [6], -4.4%.

In the case of `CCCc1cc(C(=O)N/N=C/c2ccc([N+](=O)[O-])cc2)c2ccccc2n1`, the growth inhibition in assay [1] was -28.3%; in assay [2], -3.2%; in assay [3], 0.1%; in assay [4], -40.5%; in assay [5], 9.5%; in assay [6], -2.8%.

These data come from PubChem BioAssay (NCI).
